Laboratory results published in PubChem BioAssay AID1159580 (chemical genetic matrix, 2015).
Hit rate of the full screen: of about 5,500 compounds, about 2,000 (36%) were called active. About 18% were inconclusive and are not listed. No stated cut-off is given here; in the data, active means normalized growth mostly below about 0.91 (no sharp cut-off); inconclusive means no clear call, values can overlap the other calls; inactive means mostly above about 0.92. This is one part of the list.

Test: chemical genetic growth profiling, strain panel (AID 1159580);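 further: tested at 20 µM; growth read once vehicle control cultures reached saturation at 30 °C; 1 = growth at the plate median or of vehicle wells; lower values mean less growth of the strain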
Conditions: growth OD

Measured: normalized growth

Cc1cc(O)cc(O)c1C(=O)O
inactive: S. cerevisiae deletion strains, locus YJR066W, strain TOR1, hits give low values 1.01 | S. cerevisiae deletion strains, locus YJR075W, strain HOC1, hits give low values 1.01 | S. cerevisiae deletion strains, locus YKL009W, strain mrt4, hits give low values 0.964 | S. cerevisiae deletion strains, locus YKL068W, hits give low values 0.992 | S. cerevisiae deletion strains, locus YKL085W, strain MDH1 (second series), hits give low values 1 | S. cerevisiae deletion strains, locus YKL085W, strain MDH1, hits give low values 1 | S. cerevisiae deletion strains, locus YKL160W, strain elf1, hits give low values 0.994 | S. cerevisiae deletion strains, locus YKL190W, strain CNB1, hits give low values 0.978 | S. cerevisiae deletion strains, locus YKR001C, strain vps1, hits give low values 1.01 | S. cerevisiae deletion strains, locus YKR026C, strain gcn3, hits give low values 1.02 | S. cerevisiae deletion strains, locus YKR091W, strain srl3, hits give low values 1.01 | S. cerevisiae deletion strains, locus YLL001W, strain dnm1, hits give low values 0.992 | S. cerevisiae deletion strains, locus YLL026W, hits give low values 1.02 | S. cerevisiae deletion strains, locus YLL041C, strain sdh2, hits give low values 1.03 | S. cerevisiae deletion strains, locus YLR027C, strain aat2, hits give low values 1.03 | S. cerevisiae deletion strains, locus YLR039C, strain RIC1, hits give low values 1.19 | S. cerevisiae deletion strains, locus YLR058C, strain SHM2, hits give low values 1.02 | S. cerevisiae deletion strains, locus YLR102C, strain apc9, hits give low values 1.01 | S. cerevisiae deletion strains, locus YLR113W, strain HOG1, hits give low values 1.09 | S. cerevisiae deletion strains, locus YLR221C, strain rsa3, hits give low values 1.04 | S. cerevisiae deletion strains, locus YLR258W, strain gsy2, hits give low values 1.04 | S. cerevisiae deletion strains, locus YLR262C, strain YPT6 (second series), hits give low values 1.04 | S. cerevisiae deletion strains, locus YLR268W, strain sec22, hits give low values 1.04 | S. cerevisiae deletion strains, locus YLR320W, strain mms22, hits give low values 1.03 | S. cerevisiae deletion strains, locus YLR330W, strain CHS5, hits give low values 1.01 | S. cerevisiae deletion strains, locus YLR342W, strain FKS1 (second series), hits give low values 1.02 | S. cerevisiae deletion strains, locus YLR342W, strain FKS1, hits give low values 1.03 | S. cerevisiae deletion strains, locus YLR357W, strain rsc2, hits give low values 1.01 | S. cerevisiae deletion strains, locus YLR370C, strain arc18, hits give low values 1.01 | S. cerevisiae deletion strains, locus YLR371W, strain rom2, hits give low values 0.987 | S. cerevisiae deletion strains, locus YLR384C, strain iki3, hits give low values 1.03 | S. cerevisiae deletion strains, locus YLR418C, strain cdc73, hits give low values 1.02 | S. cerevisiae deletion strains, locus YML016C, strain PPZ1, hits give low values 1.01 | S. cerevisiae deletion strains, locus YML032C, strain rad52, hits give low values 0.99 | S. cerevisiae deletion strains, locus YML120C, strain ndi1, hits give low values 1.01 | S. cerevisiae deletion strains, locus YML124C, strain tub3, hits give low values 0.989 | S. cerevisiae deletion strains, locus YMR058W, strain fet3, hits give low values 1.03 | S. cerevisiae deletion strains, locus YMR078C, strain ctf18, hits give low values 1 | S. cerevisiae deletion strains, locus YMR125W, strain sto1, hits give low values 1 | S. cerevisiae deletion strains, locus YMR129W, hits give low values 1 | S. cerevisiae deletion strains, locus YMR205C, strain PFK2, hits give low values 1 | S. cerevisiae deletion strains, locus YMR223W, strain ubp8, hits give low values 0.978 | S. cerevisiae deletion strains, locus YMR231W, strain pep5, hits give low values 1.01 | S. cerevisiae deletion strains, locus YMR307W, strain GAS1, hits give low values 1.19 | S. cerevisiae deletion strains, locus YNL067W, strain RPL9B, hits give low values 0.991 | S. cerevisiae deletion strains, locus YNL071W, strain lat1, hits give low values 1.01 | S. cerevisiae deletion strains, locus YNL153C, strain GIM3, hits give low values 0.998 | S. cerevisiae deletion strains, locus YNL183C, strain NPR1, hits give low values 1.01 | S. cerevisiae deletion strains, locus YNL209W, strain ssb2, hits give low values 1 | S. cerevisiae deletion strains, locus YNL233W, strain BNI4, hits give low values 1.04 | S. cerevisiae deletion strains, locus YNL248C, strain rpa49, hits give low values 1.03 | S. cerevisiae deletion strains, locus YNL250W, strain rad50, hits give low values 0.905 | S. cerevisiae deletion strains, locus YNL271C, strain bni1, hits give low values 0.98 | S. cerevisiae deletion strains, locus YNL298W, strain CLA4, hits give low values 1.01 | S. cerevisiae deletion strains, locus YNL307C, strain MCK1, hits give low values 1 | S. cerevisiae deletion strains, locus YNL322C, strain KRE1 (second series), hits give low values 1 | S. cerevisiae deletion strains, locus YNR049C, strain mso1, hits give low values 1.02 | S. cerevisiae deletion strains, locus YNR052C, strain pop2, hits give low values 1 | S. cerevisiae deletion strains, locus YOL012C, strain htz1 0.732 | S. cerevisiae deletion strains, locus YOL147C, strain pex11, hits give low values 0.988 | S. cerevisiae deletion strains, locus YOR001W, strain rrp6, hits give low values 1.02 | S. cerevisiae deletion strains, locus YOR061W, strain CKA2, hits give low values 1.02 | S. cerevisiae deletion strains, locus YOR069W, strain VPS5, hits give low values 1.01 | S. cerevisiae deletion strains, locus YOR070C, strain gyp1, hits give low values 1.02 | S. cerevisiae deletion strains, locus YOR080W, strain dia2, hits give low values 1.02 | S. cerevisiae deletion strains, locus YOR083W, strain WHI5, hits give low values 0.989 | S. cerevisiae deletion strains, locus YOR106W, strain vam3, hits give low values 0.98 | S. cerevisiae deletion strains, locus YOR136W, strain idh2, hits give low values 0.991 | S. cerevisiae deletion strains, locus YOR144C, strain elg1, hits give low values 0.996 | S. cerevisiae deletion strains, locus YOR184W, strain ser1, hits give low values 1.09 | S. cerevisiae deletion strains, locus YOR231W, strain MKK1, hits give low values 1.11 | S. cerevisiae deletion strains, locus YOR265W, strain rbl2, hits give low values 1.01 | S. cerevisiae deletion strains, locus YOR270C, strain vph1, hits give low values 1.07 | S. cerevisiae deletion strains, locus YOR290C, strain snf2, hits give low values 1 | S. cerevisiae deletion strains, locus YOR316C, strain cot1, hits give low values 0.977 | S. cerevisiae deletion strains, locus YPL051W, strain arl3, hits give low values 0.986 | S. cerevisiae deletion strains, locus YPL055C, strain LGE1, hits give low values 1.09 | S. cerevisiae deletion strains, locus YPL078C, strain atp4, hits give low values 0.997 | S. cerevisiae deletion strains, locus YPL106C, strain sse1, hits give low values 0.986 | S. cerevisiae deletion strains, locus YPL240C, strain hsp82, hits give low values 1.01 | S. cerevisiae deletion strains, locus YPL241C, strain CIN2, hits give low values 0.999 | S. cerevisiae deletion strains, locus YPL256C, strain CLN2, hits give low values 1.09 | S. cerevisiae deletion strains, locus YPR119W, strain clb2, hits give low values 0.981 | S. cerevisiae deletion strains, locus YPR141C, strain kar3, hits give low values 0.973 | S. cerevisiae deletion strains, locus YPR163C, strain tif3, hits give low values 1 | S. cerevisiae deletion strains, locus YPR167C, strain met16, hits give low values 0.996 | S. cerevisiae deletion strains, strain wtn01, hits give low values 1.02 | S. cerevisiae strains, strain wild type, hits give low values 1.03
